TTR transcr act: increases transthyretin transcription; AID 1117267; 92,000 compounds, 1.3% hits; activation, % at 16.7 µM; SH-SY5Y TTR promoter Gaussia luciferase, luminescence; 100% = recombinant luciferase protein wells;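 active = activation above the mean of all tested compounds plus 3 SD, cut at about 9.5% in these data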;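 note: cells exposed to compounds for one day before reading; 0% = median of all test compound wells on the plate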
HuH7 TTR inh: decreases TTR transcription in HuH7 cells in activator counter-screen; 1,100 compounds, 4% hits; inhibition, % at 16.7 µM; HuH7 TTR promoter-Gaussia luciferase reporter, luminescence; shares compounds with TTR transcr act;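 active = average inhibition above the solvent-only control wells' mean plus 3 SD, cut at about 15% in these data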;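 note: 0% = cells with DMSO only and 100% = cells with inhibitor control FD; inhibitors lower well luminescence so higher value means more inhibition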
TTR act confirm: confirmation of human transthyretin transcription activators; shares compounds with TTR transcr act; SHSY5Y TTR promoter Gaussia luciferase, luminescence; 100% = purified Lucia enzyme wells, no cells; activation, % at 16.7 µM; 1,100 tested, under 10 active; AID 1117280;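 active = mean activation above a set limit taken from the earlier primary screen, cut at about 11% in these data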;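 note: 0% = DMSO-treated cells and 100% = recombinant Lucia luciferase without cells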
Starred values were filed as active, the others as inactive. The full list was thinned out, with hits kept by preference.

SMILES | TTR transcr act | others
COc1ccc(OC)c(N(CC(=O)Nc2ccccc2F)S(=O)(=O)c2ccccc2)c1 | -2
O=C1CC(NNc2ccccc2)C(=O)N1c1ccccc1 (centres undefined) | 11* | HuH7 TTR inh=2;TTR act confirm=-1
C/C(=N\Nc1cc(C)nc(-c2ccccc2)n1)c1cccc([N+](=O)[O-])c1 | -1
O=C(Cc1cccc(NC(=O)C2CCCN(C(=O)c3ccccc3)C2)c1)Nc1cccc(C(=O)N2CCCCC2)c1 (centres undefined) | 3
CC(NC(=O)[C@H](C)NC(=O)c1ccco1)c1ccc(S(N)(=O)=O)cc1 (some centres undefined) | -1
COc1ccc(CN2C(=O)COc3ccccc3C2c2nnnn2C2CCCCC2)cc1 (centres undefined) | 1
COC(=O)C1=C(C)NC(=O)C1(NC(=O)c1ccncc1)C(F)(F)F (centres undefined) | -1
COC(=O)C[C@H]1CC[C@@H]2[C@H](COc3ccc(NC(=O)c4cnccn4)cc3C(=O)N2C)O1 | 0
COc1cccc(NC(=O)Nc2nc3ncccn3c2-c2ccc(C(F)(F)F)cc2)c1 | 2
CCN1C(=O)[C@H]2[C@@H](c3ccc(OC)cc3)N[C@]3(CCCN(Cc4ccco4)C3=O)[C@H]2C1=O | 4
O=C(NC1CCCCN(Cc2cccc(Cl)c2)C1=O)c1c(F)cccc1F (centres undefined) | -1
COc1cc(C(=S)N2CCCC2)ccc1O | 1
CC(c1ccccc1C(O)(c1ccccc1)c1ccccc1)N(C)C (centres undefined) | 2
Cn1c(-c2cccc([N+](=O)[O-])c2)cnc1NCc1cccc([N+](=O)[O-])c1 | 0
CCCCc1c(-c2ccccc2OC)ncn1CCc1ccccc1Cl | -2
CN1CCN(C(=S)Nc2ccc(S(N)(=O)=O)cc2)CC1 | 11* | HuH7 TTR inh=-9;TTR act confirm=0
COc1ccc(/C(C)=N/NC(=O)Cc2c(C)nc(C)[nH]c2=O)cc1 | 2
CN1CCN(C2CN(Cc3ccccc3)S(=O)(=O)C2)CC1 (centres undefined) | 8
COc1cccc(CSc2nc3ccccc3[nH]2)c1 | 0
CCOc1ccccc1NC(=O)CCC(=O)Nc1ccccc1OCC | 2
Cc1ccccc1CN1CCCCC(NC(=O)c2ccc(Br)cc2)C1=O (centres undefined) | -1
Cc1ccc([C@H]2C(C(=O)O)=CC[C@@H](c3ccc(Cl)cc3)N2S(=O)(=O)c2ccc(C)cc2)cc1 | -3
O=C(NCCCc1ccccc1)OC1CC2CC1[C@H]1CCCCN1C2 (some centres undefined) | 1
CSCCC(NS(=O)(=O)c1ccc2c(c1)OCCO2)C(=O)N(C)Cc1ccccc1F (centres undefined) | -1
COc1ccccc1N1CCN(C(=O)CSc2nnc(NC(=O)C(C)C)s2)CC1 | 13* | HuH7 TTR inh=-28;TTR act confirm=0
SMILES | TTR transcr act | others
COC(=O)c1cccc(NC(=O)c2cccc([N+](=O)[O-])c2)c1 | -2
CC(C)Oc1ccc(S(=O)(=O)N2CCCCCC2)c2ccccc12 | -1
c1nc(NC[C@@H]2CCCO2)c2cc(-c3ccc4c(c3)OCO4)ccc2n1 | 0
O=C(CCN1CCOCC1)Nc1cc(C(=O)Nc2ccccc2F)ccc1N1CC2CC(C1)c1cccc(=O)n1C2 (centres undefined) | 0
COCCOC(=O)N(C)C[C@@H]1OCCCC[C@H](C)Oc2ccc(NC(=O)Nc3ccccc3)cc2C(=O)N([C@@H](C)CO)C[C@H]1C | 2
O=C(CSc1nc2ncc(Cl)cc2[nH]1)NCC(=O)Nc1ccc(F)c(F)c1F | 11* | HuH7 TTR inh=-11;TTR act confirm=0
COc1ccc(C2CC(=O)C3=C(C2)Nc2ccccc2N(C(=O)CCC(=O)O)C3c2ccc(F)cc2)cc1 (centres undefined) | 102* | HuH7 TTR inh=-8;TTR act confirm=1
Cc1c(-c2ccccc2Cl)nc2ccccc2c1C(=O)O | 0
CCCc1c(C(=O)NNc2ccccc2OC)cnn1-c1ccccc1 | 12* | HuH7 TTR inh=-9;TTR act confirm=0
Cc1c(Cl)cccc1NC(=S)NC(=O)c1ccccc1 | 9
COc1ccc(C(=O)NC2CCCc3c2cnn3-c2cc(F)cc(F)c2)c(OC)c1OC (centres undefined) | 13* | HuH7 TTR inh=29*;TTR act confirm=-1
Cn1c(NC(=O)Cc2cccs2)cc(=O)n(C)c1=O | 2
CCOC(=O)N1CCN(C(=O)C[C@H]2C[C@@]3(C(=O)OC)C(=C[C@H](C(C)C)O[C@@H]3C3CC3)N(Cc3cccc4ccccc34)C2=O)CC1 | -1
O=S(=O)(N[C@@H]1CCCC[C@H]1N1CCOCC1)c1ccc(Cl)cc1 | 0
Cc1ccc(SCc2cc(-c3ccc(Cl)cc3)on2)cc1 | 1
CN(C)CCCNC(=O)c1cc(C(=O)C2CCCCC2)c[nH]1 | 0
COc1ccc(-c2[nH]c(-c3ccc(C)cc3)nc2SCC(=O)Nc2nccs2)cc1 | 10* | HuH7 TTR inh=-12;TTR act confirm=-1
O=C1CN(C(=O)C2CCCCC2)C=CN1CCc1ccccc1Br | 0
COC(=O)c1ccc(-c2nc(-c3ccc(Br)o3)no2)cc1 | -2
Cc1ccccc1C(=O)n1ccc2ccc(-c3ccc4ccn(Cc5ccccc5)c4c3)cc21 | 1
CCC[C@H]1[C@@H](NC(=O)c2cccc(C)c2)CC[C@@]23CCCN2C(=O)CCC[C@@H]13 | -1
Cc1cc(Br)cc2c1N(C)C(=O)C2(c1ccc(O)cc1)c1ccc(O)cc1 | 47* | HuH7 TTR inh=-5;TTR act confirm=2
COc1ccc(-c2c(C(=O)c3ccccc3)[nH]c(N)c2C(=O)c2c[nH]c3ccccc23)cc1OC | 1
O=C(O)c1ccc(N2CC3CC(C2)c2cccc(=O)n2C3)c(NC(=S)Nc2ccc(Cl)cc2Cl)c1 (centres undefined) | 11* | HuH7 TTR inh=-4;TTR act confirm=0
Cc1cc(C)c(C)c(OCC(=O)O/N=C(\N)c2ccccn2)c1 | 10* | HuH7 TTR inh=-21;TTR act confirm=0
SMILES | TTR transcr act | others
O=C(O)c1cc([N+](=O)[O-])cc2ccccc12 | 15* | HuH7 TTR inh=-1;TTR act confirm=0
COc1ccc(-c2n[nH]c(=S)n2Cc2ccccc2)cc1OC | 2
CCN1C(=O)[C@H]2[C@@H](c3ccccc3)N[C@]3(CCCN(Cc4ccccc4)C3=O)[C@H]2C1=O | 0
CCCCCCCCN1C(=O)[C@@H](CC(=O)N2CCSCC2)C[C@@]2(C(=O)OC)C1=C[C@H](C(C)C)O[C@@H]2C1CC1 | -1
Cc1c(C2(O)CCCCC2)[nH]c2cnccc12 | 1
CCOC(=O)NC(CC(=O)O)c1ccc(OCC)cc1 (centres undefined) | 2
CCOC(=O)C1(Cc2ccc(OC)cc2)CCN(C(=O)Cn2cnnn2)CC1 | 1
CSc1ccccc1C(=O)Nc1cccc(N(C)S(C)(=O)=O)c1 | 0
O=C(CSc1nnc(CNC(=O)c2c(F)cccc2F)o1)Nc1ccc2c(c1)OCCO2 | 11* | HuH7 TTR inh=-2;TTR act confirm=5
Cc1ccccc1NC(=O)O[C@H]1CC[C@@]23CCCN2C(=O)CCC[C@H]3[C@H]1C | 0
CCOC(=O)[C@]12CCCC=C1N(CCCOC)C(=O)[C@@H]2CC(=O)N1CCN(C(=O)c2ccco2)CC1 | -1
FC(F)(F)c1cc(CNC2CCC23CCCCC3)ccc1Cl (centres undefined) | 1

Screens from PubChem.
